Drawing on PubChem BioAssay, this text covers outcome, potentiation and activation for 15 molecules.

For assay [1], the system named is TRPC4 beta (transient receptor potential cation channel C4), mouse. Briefly: activators of mouse TRPC4 channel, confirmation, cell-based, Fluo4 calcium, HEK293 TRPC4beta/mu-opioid, duplicates, 10 µM (AID 2426;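 active = fluorescence ratio normalized to control raised more than 50% in primary screen plus both repeat runs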;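 as to activation: percent rise of integrated ratio over buffer wells lacking compound which define 0%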). To be noted: Fluo4 calcium fluorescence, at 10 µM; hits give high values.
In assay [2] the test system is transient receptor potential cation channel C4 beta (TRPC4), mouse. Nature of the assay: activators of mouse TRPC4 channel, confirmation, cell-based, second round, Fluo4, HEK293 TRPC4beta/mu-opioid, 1 µM (AID 2461;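 active = primary screen active and over 50% activation in each of two duplicate runs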;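 as to activation: 0% = wells without test compound as baseline of integrated fluorescence ratio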). To be noted: Fluo4 calcium fluorescence, at 1 µM; hits give high values.
Assay [3] concerns TRPC4 (transient receptor potential cation channel C4 beta), mouse. Briefly: positive allosteric modulators of mouse TRPC4, confirmation, cell-based, second round, Fluo-4, HEK293 TRPC4beta/mu-opioid, 1 µM (AID 2554;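 active = primary screen hit whose fluorescence ratio, in both repeats, exceeds the weak agonist control mean by 3 SD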). To be noted: DAMGO EC20, Fluo-4 calcium flux, at 1 µM; hits give high values. Background: Calcium flux is commonly read through the fluorescence of an indicator in the cells.

The subject of assay [4] is TRPC4 beta (transient receptor potential cation channel C4), mouse. Briefly: positive allosteric modulators of mouse TRPC4, confirmation, cell-based, Fluo-4, HEK293 TRPC4beta/mu-opioid (AID 2555). Conditions: DAMGO EC20, Fluo-4 calcium flux, at 10 µM; hits give high values.
The target in assay [5] is Short transient receptor potential channel 4 (Mus musculus) (UniProt Q9QUQ5). Briefly: inhibitors of mouse TRPC4 channel, confirmation, cell-based, Fluo4, HEK293 TRPC4beta/mu-opioid (AID 2636;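 active = calcium signal cut by more than 3 SD below the full-agonist control yet still positive, in both repeats and the earlier primary screen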). Conditions: DAMGO, Fluo4 calcium flux, at 10 µM; hits give high values.
Chain of Short transient receptor potential channel 4 (Mus musculus) (Q9QUQ5 whole entry, looked up): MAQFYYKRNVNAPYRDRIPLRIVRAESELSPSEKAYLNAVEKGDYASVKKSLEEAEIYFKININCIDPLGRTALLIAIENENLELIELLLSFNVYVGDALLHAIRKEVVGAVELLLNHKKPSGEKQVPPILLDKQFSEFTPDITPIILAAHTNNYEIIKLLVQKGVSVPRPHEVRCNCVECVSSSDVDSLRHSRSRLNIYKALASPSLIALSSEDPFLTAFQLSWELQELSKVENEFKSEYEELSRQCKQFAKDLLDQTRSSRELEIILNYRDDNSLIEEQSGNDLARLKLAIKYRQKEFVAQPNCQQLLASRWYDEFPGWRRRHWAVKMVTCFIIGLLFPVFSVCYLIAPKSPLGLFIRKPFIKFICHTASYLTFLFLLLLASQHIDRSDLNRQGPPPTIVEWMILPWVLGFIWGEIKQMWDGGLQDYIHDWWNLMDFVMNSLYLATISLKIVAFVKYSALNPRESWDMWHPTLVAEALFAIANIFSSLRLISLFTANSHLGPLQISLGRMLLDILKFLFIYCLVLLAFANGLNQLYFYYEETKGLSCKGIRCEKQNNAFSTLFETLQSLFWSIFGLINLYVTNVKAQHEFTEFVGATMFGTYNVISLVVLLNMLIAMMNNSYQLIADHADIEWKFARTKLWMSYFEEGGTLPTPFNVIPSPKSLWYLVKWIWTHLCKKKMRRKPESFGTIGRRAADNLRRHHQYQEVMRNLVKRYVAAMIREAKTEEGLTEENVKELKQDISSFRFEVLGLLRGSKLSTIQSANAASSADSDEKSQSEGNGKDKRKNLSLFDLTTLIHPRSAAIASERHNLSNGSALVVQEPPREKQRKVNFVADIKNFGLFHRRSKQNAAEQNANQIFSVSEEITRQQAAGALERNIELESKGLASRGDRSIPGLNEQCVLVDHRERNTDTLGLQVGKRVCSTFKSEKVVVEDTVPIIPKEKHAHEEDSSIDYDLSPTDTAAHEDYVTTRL
For assay [6] the target is unchanged. Briefly: inhibitors of mouse TRPC4 channel, confirmation, cell-based, second round, Fluo4, HEK293 TRPC4beta/mu-opioid, 1 µM (AID 2637;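 active = calcium signal ratio cut to more than 3 SD under the fully stimulated control mean yet still positive, in both repeats and the primary screen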). To be noted: Fluo4 calcium flux, DAMGO, at 1 µM; hits give high values.
The target is the same in assay [7]. Nature of the assay: mouse TRPC4 channel activators, dose response, cell-based, HEK293 TRPC4/mu-opioid, Fluo-4 calcium (AID 434937;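 active = primary screen activator hit with a dose response curve and TRPC4 channel activation at any tested dose; inactive = no activation, no dose response, or not a primary hit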).
Assay [8] shares this target. Briefly: mouse TRPC4 channel inhibitors, dose response, cell-based, HEK293 TRPC4/mu-opioid, Fluo-4 calcium (AID 434942;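 active = primary screen inhibitor hit that blocks the TRPC4 channel at some tested dose, yielding a dose curve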).
In assay [9] the target is Short transient receptor potential channel 6 (Mus musculus) (UniProt Q61143). Briefly: inhibition of mouse TRPC6 channel, confirmation, selectivity assay for TRPC4 inhibitor project, cell-based, HEK293, membrane potential dye, duplicate (AID 434948;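 active = active in primary screen and both duplicates, each dropping signal beyond three positive-control SD with fluorescence still positive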). To be noted: HEK293 TRPC6, membrane potential dye fluorescence, at 10 µM, stimulated with maximal-effect acetylcholine; hits give high values.
Chain of Short transient receptor potential channel 6 (Mus musculus) (Q61143 whole entry, looked up): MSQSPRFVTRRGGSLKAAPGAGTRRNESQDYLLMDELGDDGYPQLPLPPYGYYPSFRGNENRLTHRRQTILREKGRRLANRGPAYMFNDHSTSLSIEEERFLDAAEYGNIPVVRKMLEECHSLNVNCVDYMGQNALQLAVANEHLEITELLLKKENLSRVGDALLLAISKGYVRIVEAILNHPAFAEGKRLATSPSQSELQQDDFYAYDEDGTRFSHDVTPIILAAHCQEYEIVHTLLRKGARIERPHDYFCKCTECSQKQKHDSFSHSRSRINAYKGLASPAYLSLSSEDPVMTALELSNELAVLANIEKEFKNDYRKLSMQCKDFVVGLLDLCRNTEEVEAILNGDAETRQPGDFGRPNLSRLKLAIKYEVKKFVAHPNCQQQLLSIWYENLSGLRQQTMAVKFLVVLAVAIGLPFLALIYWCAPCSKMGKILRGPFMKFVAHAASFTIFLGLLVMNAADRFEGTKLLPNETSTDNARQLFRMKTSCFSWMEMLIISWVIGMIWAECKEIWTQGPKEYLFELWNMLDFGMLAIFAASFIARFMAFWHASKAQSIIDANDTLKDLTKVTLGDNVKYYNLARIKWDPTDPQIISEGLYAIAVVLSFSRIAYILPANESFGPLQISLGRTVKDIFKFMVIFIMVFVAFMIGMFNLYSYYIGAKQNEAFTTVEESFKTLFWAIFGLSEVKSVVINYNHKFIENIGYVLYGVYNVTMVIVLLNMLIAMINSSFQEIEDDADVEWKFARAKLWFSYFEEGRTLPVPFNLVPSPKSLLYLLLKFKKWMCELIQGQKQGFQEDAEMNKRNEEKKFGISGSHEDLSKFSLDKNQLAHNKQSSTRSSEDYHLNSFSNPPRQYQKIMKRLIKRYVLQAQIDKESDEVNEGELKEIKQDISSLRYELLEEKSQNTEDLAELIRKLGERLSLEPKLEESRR

Assay [10] shares this target. Briefly: activation of mouse TRPC6 channel, confirmation, selectivity assay for TRPC4 activator project, cell-based, HEK293, membrane potential dye, duplicate (AID 434950;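 active = membrane potential signal rise above negative control mean plus 3 SD in both duplicates, also active in the earlier TRPC4 screen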;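 as to activation: 0% = buffer only wells and 100% = acetylcholine maximal-effect wells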). To be noted: HEK293 TRPC6, membrane potential fluorescence, at 10 µM; hits give high values.
For assay [11] the target is unchanged. Nature of the assay: TRPC6 potentiation by TRPC4 potentiator hits, confirmation, selectivity assay for TRPC4 potentiator project, HEK293 cells, membrane potential dye, duplicate (AID 434952;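 active = compound raising the membrane signal above positive-control mean plus 3 SD in both repeats, and a primary screen hit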). To be noted: HEK293 TRPC6, membrane potential dye fluorescence, at 10 µM, maximal acetylcholine added after compound; hits give high values.
For assay [12], the target named is Short transient receptor potential channel 4 (Mus musculus) (UniProt Q9QUQ5). Briefly: calcium flux activators in TRPC4/5HT1a cells, counter-screen for TRPC4 activator project, cell-based, second counter screen, HEK293 TRPC4/5HT1a, Fluo-4 (AID 434977;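 active = calcium signal rise above buffer-control mean plus 5 SD in both duplicates, and also a hit in the primary screen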;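 as to activation: plate controls were assay buffer for no effect and maximal serotonin response for full effect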). To be noted: Fluo-4 calcium flux, at 10 µM; hits give high values.
Assay [13] in a line: calcium flux inhibitors in TRPC4/5HT1a cells, confirmation, counter-screen for TRPC4 inhibitor project, cell-based, second counter screen, HEK293 TRPC4/5HT1a, Fluo-4 (AID 434978;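 active = primary screen active whose calcium signal fell more than 3 SD beyond the full-serotonin control mean in both duplicate plates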;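 also: serotonin given first at submaximal then at maximal dose after compound preincubation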). To be noted: Fluo-4 calcium flux, at 10 µM, serotonin added to trigger calcium flux; hits give high values.
Assay [14] concerns TRPC4 (mouse), co-expressed with 5HT1a in HEK293. Nature of the assay: calcium flux potentiators in TRPC4/5HT1a cells, confirmation, counter-screen for TRPC4 potentiator project, cell-based, second counter screen, HEK293 TRPC4/5HT1a, Fluo-4 (AID 434979;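 active = signal rise over 3 SD above mean of control wells given weak agonist, in both repeats and first screen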). Conditions: Fluo-4 calcium flux, at 10 µM, serotonin added at its EC20 dose; hits give high values.
The nature of assay [15]: calcium flux activation in mu-opioid HEK293 cells, confirmation, counter-screen for TRPC4 activator project, cell-based, HEK293 mu-opioid receptor line (AID 449723;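 active = hit in primary screen, with calcium signal over 5 SD above buffer well mean in both duplicates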;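 also: counter screen cells carry the mu-opioid receptor alone and lack TRPC4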). Conditions: Fluo-4 calcium fluorescence, at 10 µM; hits give high values.
Assay [16] is described as follows: calcium flux enhancement in mu-opioid HEK293 cells, confirmation, counter-screen for TRPC4 allosteric potentiator project, cell-based, HEK293 mu-opioid receptor line (AID 449724;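 active = calcium signal rise more than 3 SD above the low-dose agonist control mean, in both duplicate plates and the primary screen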). To be noted: Fluo-4 calcium flux, at 10 µM, compound added before EC20 DAMGO stimulus; hits give high values.
Assay [17] addresses Short transient receptor potential channel 4 (Mus musculus) (UniProt Q9QUQ5). Briefly: TRPC4 positive allosteric modulators, dose response, cell-based, HEK293 TRPC4/mu-opioid, Fluo-4 calcium, EC20 DAMGO (AID 434941;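 active = earlier screen potentiator hit that boosts the TRPC4 ion channel at some dose, with a dose response; inactive = no potentiation, no dose response, or not a prior hit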;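 also: calcium entry triggered by an EC20 dose of DAMGO at the co-expressed mu-opioid receptor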).

Molecules are shown by their SMILES. For part of these data: Results with a measured potency or affinity are listed apart. The source made the active and inactive calls.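 The calls were made as follows, unless noted: active = primary screen hit whose calcium fluorescence ratio, in both repeats, exceeds the weak agonist control mean by 3 SD; inactive = the rest.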

`CCCCn1c(SCC(=O)N2c3ccccc3Sc3ccccc32)nc2c1c(=O)n(C)c(=O)n2C`: the outcome in assay [1], in assay [2], in assay [5], in [6], in [7] and in assay [8] was inactive. The molecule was classed as inactive in assay [9], in assay [10], in [11], in assay [12], in assay [13] and in [15]. In addition, the outcome in [16] was inactive. Also, the potentiation in assay [3] was 8% (active); in [4] it was 97% (active); in [14], 93.4% (active).
Take `CCCCCCn1c(N2CCN(c3ccccc3)CC2)nc2c1c(=O)n(C)c(=O)n2C`: the outcome in [1], in assay [2], in assay [5], in [6], in assay [7] and in assay [8] was inactive. Besides, the outcome in assay [9], in assay [10], in [11], in assay [12], in assay [13] and in assay [15] was inactive. Also, the result in assay [16] was inactive. Moreover, the potentiation in [3] is 9% (active); in assay [4], 117% (active); in assay [14], 81% (active).
Regarding `Cc1cc(-c2ccc(C)c(S(=O)(=O)N3CCN(c4ccccn4)CC3)c2)on1`, the outcome in assay [1], in assay [2], in assay [3], in [5], in assay [6] and in [7] was inactive. For the same molecule, the outcome in [8], in [9], in [10], in [11], in [12] and in [13] was inactive. For the same molecule, the outcome in assay [15] and in [16] was inactive. Also, the potentiation was 18% (active) in [4] and 16.4% (active) in [14].
For `CN(C)c1ccc(C(CNC(=O)Cc2cccc3ccccc23)N(C)C)cc1` (stereo not given), the activation in assay [1] was 102% (active). Further, the outcome in assay [2], in [3], in assay [4], in assay [5], in assay [6] and in assay [17] was inactive. Besides, the result in [8], in assay [9], in [10], in [11], in assay [12] and in assay [13] was inactive. For the same molecule, the outcome in assay [14], in assay [15] and in assay [16] was inactive.
As for `O=C(NCc1ccccc1)C1=C[C@H](c2ccc(C(F)(F)F)cc2)C[C@H](OCc2ccc(CO)cc2)O1`, the outcome in [1], in assay [2], in [3], in assay [5], in assay [6] and in [7] was inactive. Besides, the outcome in assay [8], in [9], in [10], in assay [11], in [12] and in assay [13] was inactive. Further, the result in assay [15] and in [16] was inactive. Further, the potentiation in assay [4] is 51% (active); in assay [14] it was 111% (active).
For `OCC1(CCc2ccccc2)CCN(Cc2cccn2-c2cccnc2)CC1`, the results for the activation in assay [1] and in assay [10] were 56% (active) and 55% (active), respectively. In addition, the outcome in assay [2], in [3], in assay [4], in [5], in [6] and in [17] was inactive. Also, the result in assay [8], in [9], in assay [11], in assay [12], in assay [13] and in assay [14] was inactive. The outcome in [15] and in [16] was inactive.
With `CCn1cc(CNCc2cn(-c3ccccc3C)nc2-c2ccc(OC)c(F)c2)cn1`, the values for the activation in [1] and in assay [2] were 163% (active) and 74% (active), respectively. Also, the outcome in assay [3], in assay [4], in assay [5], in assay [6], in assay [17] and in assay [8] was inactive. The outcome in assay [9], in assay [10], in assay [11], in assay [12], in assay [13] and in [14] was inactive. For the same molecule, the result in [15] and in assay [16] was inactive.
Consider `CCC(=O)N1CCc2cc(Br)cc(S(=O)(=O)NCCCN(CC)Cc3ccccc3)c21`, for which the activation in assay [1] was 126% (active); in assay [2], 153% (active); in assay [12], 55.5% (active). Further, the outcome in assay [3], in assay [4], in assay [5], in [6], in [17] and in [8] was inactive. Moreover, the molecule was called inactive in [9], in assay [10], in [11], in assay [13], in assay [14] and in [15]. In addition, the outcome in [16] was inactive.
On to `CN(CCc1ccccn1)C1CC(=O)N(c2ccc(Cl)cc2)C1=O` (stereo not given), for which the activation in assay [1] was 195% (active); in assay [2], 70% (active); in assay [12] it was 102% (active). The result in [3], in [4], in assay [5], in [6], in [17] and in assay [8] was inactive. The molecule was classed as inactive in assay [9], in [10], in [11], in assay [13], in assay [14] and in assay [15]. The outcome in assay [16] was inactive.
With `CC(C)n1cnc2c(N(C)c3ccccc3)nc(N(CCN(C)C)Cc3ccccc3)nc21`, the outcome in [1], in assay [2], in assay [3], in assay [4], in assay [5] and in [6] was inactive. Besides, the result in assay [17], in assay [8], in assay [9], in assay [11], in assay [12] and in assay [13] was inactive. The result in assay [14], in [15] and in assay [16] was inactive. Moreover, the activation in assay [10] was 31% (active).
Consider `COc1ccc(C(CNC(=O)Cc2ccc(-c3ccccc3)cc2)N(C)C)cc1` (stereo not given), for which the activation is 192% (active) in assay [1], 112% (active) in [2] and 56% (active) in assay [10]. For the same molecule, the outcome in assay [3], in assay [4], in [5], in [6], in assay [17] and in assay [8] was inactive. Besides, the molecule was classed as inactive in assay [9], in assay [11], in assay [12], in [13], in [14] and in assay [15]. Moreover, the outcome in assay [16] was inactive.
Take `COc1ccc(C(CNC(=O)CCOc2ccccc2)N(C)C)cc1` (stereo not given): the activation in assay [1] is 145% (active); in assay [2], 77% (active); in [10], 45% (active). Besides, the outcome in [3], in assay [4], in [5], in [6], in assay [17] and in [8] was inactive. The call in assay [9], in assay [11], in assay [12], in [13], in assay [14] and in [15] was inactive. Further, the result in assay [16] was inactive.
Consider `CN(C)C(CNC(=S)Nc1ccc(Cl)cc1)c1cccnc1` (stereo not given), for which the result in assay [1], in assay [3], in assay [4], in assay [5], in [6] and in assay [17] was inactive. Moreover, the outcome in [8], in assay [9], in [10], in assay [11], in assay [12] and in assay [13] was inactive. Also, the result in assay [14], in [15] and in assay [16] was inactive. The activation in [2] was 118% (active).
As to `O=C(NC(=S)NNC(=O)c1cccs1)c1ccc(Br)o1`, the activation in assay [1] is 202% (active); in assay [12], 117% (active); in assay [15], 28.6% (active). Also, the result in assay [2], in [3], in assay [4], in [5], in assay [6] and in [17] was inactive. In addition, the outcome in assay [8], in assay [9], in assay [10], in [11], in assay [13] and in assay [14] was inactive. The result in assay [16] was inactive.
For the molecule `CCOC(=O)C1(Cc2cccc(F)c2)CCN(Cc2cnn(CC)c2)CC1`, the activation in [1] is 118% (active); in assay [2], 92% (active); in assay [10], 51.5% (active). Further, the outcome in assay [3], in assay [4], in assay [5], in assay [6], in [17] and in [8] was inactive. Besides, the outcome in assay [9], in [11], in [12], in assay [13], in assay [14] and in assay [15] was inactive. Besides, in assay [16], the result was inactive.
